High-throughput results deposited in PubChem BioAssay by National Center for Advancing Translational Sciences (NCATS).
IL-1B inflam inh = blocks inflammasome-driven IL-1 beta release | THP-1 LPS/ATP IL-1B secretion, AlphaLISA, 16 h; stronger effect = lower value | activity change, % at 57.5 µM | 4.7% of 360,000 active; in the data active = activity change below about -50%; inconclusive = mostly about -30% to -49%; note: % is set by controls: 0 for no effect and ±100 for the full control effect
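THP-1 cells pretreated 1 hr with compounds (up to 57.5 uM final), then stimulated with LPS (250 ng/mL final) plus ATP (1.25 mM final); secreted IL-1B measured by AlphaLISA after 16 hr, decreased signal indicating inhibition.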
Vif-A3F inh = inhibitors of Vif-A3F interaction; AID 602313; Potency, µM (highest dose often 46.1 µM), for inactives: top-dose activity, negative = active; 0.2% of 390,000 active; HeLa A3F-eYFP + Vif (tagged APOBEC3F with the HIV-1 protein that degrades it), YFP fluorescence increase; note: potency is the fitted concentration of half-maximal effect; % of control where 0% means no effect; nearly all actives have a fitted effect of over 65% in size
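Fluorescence increase (Ex 488/Em 500-530) after overnight compound treatment at 37 deg C flags inhibition of Vif-driven A3F-eYFP loss in stable HeLa A3F-eYFP/Vif cells seeded overnight beforehand.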
SW480 rerep = inducers of DNA re-replication in SW480 colon cancer cells | SW480 DNA re-replication, Hoechst DNA content imaging, 48 h | 1.8% of 340,000 active | Potency, µM (highest dose often 46.1 µM), inactives show at the top dose re-replication activation, hits mostly activators; note: potency is the fitted concentration of half-maximal effect; % of control where 0% means no effect; nearly all actives have a fitted effect of over 55% in size
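DNA re-replication was detected as more nuclei of elevated Hoechst intensity after 48 hr exposure to compound (23 nL pinned per well of 250 cells).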
Giardia killer = Giardia lamblia killing; activity change, % at 7.66 µM, hits read low; AID 540267; 0.15% of 340,000 active; Giardia lamblia trophozoite viability; in the data active = activity change below about -80%; inconclusive = between about -30% and that limit;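 note: parasites exposed to compound for two days anaerobically before the ATP read; % is set by controls: 0 for no effect and ±100 for the full control effect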
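Luminescent ATP signal served as the viability read-out, measured 15-30 min after adding ATP detection reagent to trophozoites that had been incubated with compounds for 48 hrs at 37 deg C anaerobically at 100 cells/well.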
MCF10A rerep = inducers of DNA re-replication in MCF 10A breast cells; AID 624296; 2.9% of 350,000 active; Potency, µM (series often up to 46.1 µM), without a hit: top-dose activity, positive = re-replication, hits mostly activators; MCF 10A DNA re-replication, Hoechst nuclear intensity, 48 h; note: potency is the fitted concentration of half-maximal effect; % of control where 0% means no effect; nearly all actives have a fitted effect of over 50% in size
Vif-APOBEC3G blk = blocks the Vif interaction with human APOBEC3G | Potency, µM (top dose mostly 46.1 µM), without a hit: at the top dose activity, negative = active, usual class: inhibitors | 0.076% of 410,000 active | HeLa A3G-eYFP + Vif (tagged APOBEC3G with the HIV-1 protein that degrades it), YFP fluorescence, overnight | AID 602310 | Q9HC16; note: potency is the fitted concentration of half-maximal effect; % is set by controls: 0 for no effect and ±100 for the full control effect; nearly all actives have a fitted effect of over 60% in size
Target sequence (Q9HC16 whole entry, looked up): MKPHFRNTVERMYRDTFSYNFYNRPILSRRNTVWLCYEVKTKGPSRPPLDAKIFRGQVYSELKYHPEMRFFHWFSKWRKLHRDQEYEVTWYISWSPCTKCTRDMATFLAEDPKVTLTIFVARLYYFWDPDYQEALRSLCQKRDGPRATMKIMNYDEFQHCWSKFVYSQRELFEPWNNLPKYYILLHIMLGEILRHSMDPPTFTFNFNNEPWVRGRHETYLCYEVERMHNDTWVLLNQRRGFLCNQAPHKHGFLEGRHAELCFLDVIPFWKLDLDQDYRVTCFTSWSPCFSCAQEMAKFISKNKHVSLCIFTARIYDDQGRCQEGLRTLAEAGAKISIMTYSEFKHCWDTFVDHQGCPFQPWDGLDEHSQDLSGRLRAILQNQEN
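Read-out is eYFP fluorescence (Ex 488/Em 500-530) from Vif-expressing HeLa A3G-eYFP cells; more signal means A3G escaped Vif-mediated degradation. Cells plated overnight, compound pinned in, incubated overnight at 37 deg C.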
Active calls of the source: *; ? = inconclusive; / = no result given; [ ] = remark or other dose. Hits are enriched below; roughly 6.9% of the tested compounds scored in any of these assays. Unless noted, calls come from the whole dose curve; as a rule, active = well fitted curve in the direction sought with a large enough effect; inconclusive = small, poorly fitted or top-dose-only effect, or another doubt; inactive = no such curve, though single readings can be large; an effect the other way counts as inactive or inconclusive.

SMILES	IL-1B inflam inh	Vif-A3F inh	SW480 rerep	Giardia killer	MCF10A rerep	Vif-APOBEC3G blk
CC(CNC(=O)Cn1ncc2c3ccccc3n(Cc3cccc(Cl)c3)c2c1=O)c1ccccc1 (centres undefined)	/	-19.2%	/	/	/	-4.2%
CCC(=O)N1CCc2cc(S(=O)(=O)CCC(=O)Nc3ccc(Cl)c(C(F)(F)F)c3)ccc21	/	-7.2%	/	/	/	-9.1%
COc1ccc(NC(=O)c2cc(C3CCCCN3C(=O)c3cc(F)ccc3C)on2)c(C)c1 (centres undefined)	26.7	/	/	/	/	-0.2%
Cc1c(NC(=O)Nc2cccc(C(F)(F)F)c2)sc2nc3n(c(=O)c12)CCC(C)CC3 (centres undefined)	/	-2.7%	/	/	/	1.0%
CCCCNc1ccc(/C=C2\C=Cc3ccccc32)cc1	/	/	/	/	/	-1.6%
Cc1cccn2c(=O)nc(SCC(=O)NC3CCCC3)nc12	0.6	0.3%	18.4µM*	1.6	-0.4%	1.9%
Cc1ccc(Oc2ccc(NC(=O)Cn3ccsc3=N)cc2)cc1	-100.1*	-10.4%	12.9%	11.4	?	-7.1%
COc1ccc(C(=O)NNC(=S)NC(=O)c2ccc(F)cc2)cc1Br	81.1	1.5%	-21.7%	26.4	9.7%	-4.8%
Cc1cccn2c(=O)c3cc(C(=O)NCC4CCCO4)c(=N)n(Cc4cccnc4)c3nc12 (centres undefined)	-11.3	-9.1%	9.2µM*	3.1	13µM*	2.4%
Cc1ccc2[nH]c(=O)c(CN(Cc3ccco3)S(=O)(=O)c3c(C)ccc4nsnc34)cc2c1	-58.3*	-3.8%	?	3.3	-4.8%	0.5%
O=C(/C=C/c1ccc(Cl)c([N+](=O)[O-])c1)Nc1cccnc1	-52.5*	-7.3%	10.5%	-7.4	?	-2.0%
Cc1cc(C)c2c(N)c(C(=O)Nc3ccccc3Cl)sc2n1	34.7	6.2%	?	-3.8	11.6µM*	-1.0%
O=c1[nH]c(CN2CCN(S(=O)(=O)/C=C/c3ccccc3)CC2)nc2ccccc12	-4.8	-9.5%	1.7%	13.7	28.1%	-8.4%
O=C(Nc1ccc2c(c1)OCO2)N1CCN(c2cccc(C(F)(F)F)c2)CC1	-25.4	0.5%	-0.5%	-2.0	16.7%	-0.4%
O=S(=O)(Nc1ccc(-c2ccc(NS(=O)(=O)c3ccccc3)cc2)cc1)c1ccccc1	-4.3	1.1%	-0.2%	-1.0	?	-2.7%
N=c1c(C(=O)NCc2ccc(F)cc2)cc2c(=O)n3ccccc3nc2n1CCCN1CCOCC1	-16.5	-7.8%	?	4.5	2.82µM*	0.3%
NCCNC(=O)c1c(O)c2cccc3c2n(c1=O)CCC3	-91.7*	-5.4%	?	3.5	1.9%	2.9%
COc1ccccc1NC(=S)NCCN1CCOCC1	5.1	-6.5%	-2.3%	-11.8	9.6%	-1.2%
O=C(c1cc(COc2c(F)cccc2F)on1)N(Cc1ccccc1)CC1CC1	-51.3*	14.7%	-8.2%	51.3	?	9.4%
CCOc1cc(S(=O)(=O)NCCc2c(C)[nH]c3ccc(C)cc23)ccc1F	/	-0.7%	/	/	/	-2.6%
COc1ccc(C(=O)N/N=C/c2ccc(OC)c(COc3ccc(F)cc3F)c2)cc1	-5.8	-0.2%	10.6%	22.6	1.2%	2.5%
COc1cc2nc(Nc3ccc(C)c(Cl)c3)nc(N)c2cc1OC	-94.0*	-5.8%	20.6µM*	-11.9	20.6µM*	-7.9%
O=C(NC(=S)Nc1ccc(Cl)cn1)C(c1ccccc1)c1ccccc1	0.9	-10.5%	?	-11.2	14.6µM*	-0.1%
CCc1nn2cc(C(=O)c3ccccc3O)cnc2c1-c1ccc(F)cc1	-69.5*	-0.8%	3.8%	3.8	?	0.1%
COc1cc2c(cc1OC)C(c1ccc(C(F)(F)F)cc1)CC(=O)N2 (centres undefined)	100.6	2.1%	-3.1%	5.9	16.5%	-4.6%
SMILES	IL-1B inflam inh	Vif-A3F inh	SW480 rerep	Giardia killer	MCF10A rerep	Vif-APOBEC3G blk
COc1ccccc1N1CCN(S(=O)(=O)c2ccc(F)c(C(=O)Nc3ccc(C)c(F)c3)c2)CC1	/	0.7%	/	/	/	4.6%
COc1ccc(Cc2nc3c4c(ncn3n2)Oc2ccc3ccccc3c2C4c2ccc(OC)c(OC)c2)cc1 (centres undefined)	0.0	-5.3%	-44.8%	-15.1	0.1%	-27.4%
CCC(=O)N1CCc2cc(S(=O)(=O)NC(Cc3ccccc3)C(=O)NCc3cccc(OC)c3)ccc21 (centres undefined)	/	-3.5%	/	/	/	-3.9%
COc1ccccc1CNC(=O)CSc1ncc2c(n1)-c1cc(Cl)ccc1N(Cc1ccccc1)S2(=O)=O	/	-2.0%	/	/	/	1.9%
O=S(=O)(c1ccc(Cl)cc1)c1nnn2c1nc(N1CCCCC1)c1sccc12	/	3.6%	/	/	/	-1.9%
CCOc1ccccc1N(CC(=O)Nc1ccccc1F)S(=O)(=O)c1ccccc1	?	-1.1%	?	8.0	0.581µM*	0.4%
COc1ccc(NC(=O)CSc2nc(C3CC3)nc3ccccc23)c(OC)c1	-59.2*	3.4%	3.3%	-3.7	1.5%	-10.6%
CCN1CCCC(OC(=O)c2cc(-c3ccc(C)cc3)nc3ccccc23)C1 (centres undefined)	-147.2*	?	16.4%	-20.4	27.2%	4.1%
COc1ccc(COC(=O)C2=C(C)NC(=O)NC2c2ccc(F)cc2)cc1 (centres undefined)	-52.4*	-26.7%	2.5%	-4.9	21.7%	-7.8%
CCOC(=O)c1cc2c(=O)n3cccc(C)c3nc2n(Cc2ccco2)c1=NC(=O)c1ccccc1	14.7	-2.4%	?	31.1	8.2µM*	-0.6%
COc1ccc(-c2onc(C)c2C)cc1S(=O)(=O)N(C)Cc1ccccc1	/	0.1%	/	/	/	6.7%
O=c1cc(-c2ccccc2)[nH]c2ccccc12	92.2	-17.9%	?	-21.6	1.3µM*	?
O=C(NCCCN1CCOCC1)c1cc(-c2ccccc2)nc2ccccc12	-8.2	6.7%	-4.0%	15.8	6.1%	-5.2%
CCOc1cccc(=O)c2c(C)n(CC(=O)c3ccccc3)c(C)c12	-59.4*	-0.8%	19.4%	-12.5	19.5%	-3.3%
O=C(N/N=C/c1cccnc1)c1ccccc1OCc1cccc(Br)c1	-25.7	-2.8%	-5.1%	-5.2	1.2%	-2.3%
O=C(Cc1cccs1)N1CCN(c2nc(-c3ccc(Cl)cc3)cs2)CC1	-62.4*	-2.9%	11.4%	9.5	25.6%	1.8%
CC(C)(C)NC(=O)C(c1ccc(-c2ccccc2)cc1)N(C[C@H]1CC[C@@H]([C@@H]2CC[C@H](CO)O2)O1)C(=O)c1ccc(-c2ccccc2)cc1 (some centres undefined)	-54.7*	-4.6%	-15.8%[9.22 µM]	17.4	-16.6%	-11.2%
CN1CCN(C(=O)C2CCCCC2)CC1	/	/	2.3%	/	1.4%	/
CC(=O)c1cccc(NC(=O)c2sc3nc4n(c(=O)c3c2C)CCCC4)c1	-16.1	-15.7%	9.2µM*	-2.0	4.4%	-3.0%
